# Laboratory results published in PubChem BioAssay (NCI).
# About 79,000 compounds went through this panel and 15% of them were active in at least one assay; those are over-represented in the sample as a whole. A number with no mark means an inactive call. Activity calls are given as the source filed them. No stated cut-off is given here; in the data, active means growth inhibition above about 70%; inactive means the rest. Where a SMILES comes first, the peptide text is derived from it. The star is where a group is joined. Trt = c1ccc(C(c2ccccc2)(c2ccccc2)*)cc1; Cbz = O=C(OCc1ccccc1)*
# How the values were obtained:
# [1] = NCI Yeast Anticancer Drug Screen. Data for the rad50 strain (AID 155);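 further: 0% = growth of vehicle-only cultures of the same strain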; conditions: S. cerevisiae rad50 strain growth inhibition; at 50.0 µM; active compounds read high
# In short: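 Inhibition values express reduced yeast growth in compound-treated cultures relative to vehicle-treated controls.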
# [2] = NCI Yeast Anticancer Drug Screen. Data for the mec2-1 strain (AID 157); conditions: S. cerevisiae mec2-1 strain, at 50.0 µM, active compounds read high
# In short: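 Vehicle-treated cultures served as reference for growth inhibition of compound-exposed mec2-1 yeast.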
# [3] = NCI Yeast Anticancer Drug Screen. Data for the sgs1 mgt1 strain (AID 161);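 further: 0% = growth of cultures given vehicle only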; conditions: S. cerevisiae sgs1 mgt1 strain, at 50.0 µM, active compounds read high
# In short: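 Genetically altered yeast, compound exposure, growth inhibition relative to vehicle.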
# [4] = NCI Yeast Anticancer Drug Screen. Data for the cln2 rad14 strain (AID 165);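 further: 0% = growth equal to vehicle treated cultures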; conditions: S. cerevisiae cln2 rad14 strain, at 50.0 µM, active compounds read high
# In short: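 Each compound was tested on cln2 rad14 yeast. Inhibition of growth was calculated against vehicle-exposed controls.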
# [5] = NCI Yeast Anticancer Drug Screen. Data for the bub3 strain (AID 167); conditions: S. cerevisiae bub3 mutant strain, at 50.0 µM, active compounds read high
# In short: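 Steps: expose the mutant yeast strain to compound; grow alongside vehicle-treated cultures; measure growth; express inhibition against the vehicle cultures.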
# [6] = NCI Yeast Anticancer Drug Screen. Data for the mlh1 rad18 strain (AID 175); conditions: S. cerevisiae mlh1 rad18 strain growth inhibition; at 50.0 µM; active compounds read high
# In short: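 Vehicle-treated cultures served as the reference for growth inhibition in a yeast strain carrying DNA damage repair alterations exposed to each compound.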
SMILES,growth inhibition [1],growth inhibition [2] [%],growth inhibition [3],growth inhibition [4],growth inhibition [5] [%],growth inhibition [6]
NC1(C(=O)O)CC(O)(c2ccccc2)C(O)(c2ccccc2)C1 (centres undefined),-22.5%,-6.1,-10%,6.2%,3.75,-9.5%
Cc1c(C(C)C(=O)O)c2ccccc2n1C (centres undefined),39%,12.9,31.9%,33.1%,56.8,45.1%
CC(=O)N(CCC(C)C)c1ccccc1,10.6%,11.6,-0.75%,-43.9%,-6.45,-6.85%
CCC(=O)OCCN(C)C,-28%,-50.4,0.65%,10.8%,-19.3,-8.35%
c1ccc(CC2(c3ccccc3)OCc3ccccc32)cc1 (centres undefined),6%,12.2,17.6%,15.4%,-2.2,20.5%
O=Cc1ccc2ccccc2c1,33.5%,-12,-7.45%,-57.5%,16.8,30.8%
COC(=O)c1cc(=O)[nH]c2c1c(=O)[nH]c(=O)n2C,5.7%,9,-4.7%,-39.2%,7.1,21.4%
CCOC(=O)c1c(/N=C/c2cc(Br)ccc2O)sc2c1CCCC2,11.7%,-7.8,0.4%,12.9%,-1.4,10.7%
O=c1[nH]c(=O)c2ncn(C3OC(CO)C(O)C3O)c2[nH]1.O=c1[nH]c(=O)c2ncn(C3OC(CO)C(O)C3O)c2[nH]1.[NH2-].[NH2-].[Pt+2] (centres undefined),3.35%,33.5,41.7%,3.55%,-8.5,40.4%
COC(=O)C(CO)NC(=O)C(CSC(c1ccccc1)(c1ccccc1)c1ccccc1)NC(=O)OCc1ccccc1 (centres undefined) (Cbz-Cys(Trt)-Ser-OMe; configuration not given here),76.2% (active),68.7,78.8% (active),78% (active),67.2,84.2% (active)
c1ccc(Cc2cc(-c3cc(Cc4ccccc4)[nH]n3)n[nH]2)cc1,22.2%,11.2,19.4%,19.2%,5.4,20.9%
CCOc1snc(C(Cl)(Cl)Cl)c1Cl,9.7%,15.3,5.05%,18%,22.3,8.2%
CC(=O)c1c(O)ccc2c1CC(CC=O)O2 (centres undefined),18.6%,-1.05,-20.9%,0.75%,9.05,-21.4%
O=C1c2cc(Cl)ccc2NC(=NC2CCCC2)C2CSCN12 (centres undefined),7.8%,-13.2,2.8%,-6.35%,-22.8,16.6%
CC1=CCCCC1,3.85%,2.8,-1.35%,-5.1%,8.65,-7.25%
CC(=O)N(C)c1ccc(C)cc1,-14.9%,-1.05,-4.35%,-27.6%,-4.2,7%
CCOC(=S)SCCSC,11.7%,6.3,-1.45%,4.35%,-3.6,11.6%
COc1ccc(-c2cc3c(c4cc(OC)ccc24)C(=O)OC3=O)cc1,-29.1%,-5.1,20.6%,1%,4.4,-15.1%
CN(C)C(=O)C1C2CCCC(CC2)C1C(=O)N(C)C (centres undefined),13.7%,19.6,21.2%,20.5%,18,20.2%
c1ccc2c(c1)cc1ccc3cc4ccccc4c4nnc2c1c34,-23.1%,-7.3,-10.2%,-16.8%,-11.9,-14.6%

SMILES,growth inhibition [1],growth inhibition [2] [%],growth inhibition [3],growth inhibition [4],growth inhibition [5] [%],growth inhibition [6]
Nc1nc(N)c2nc3c(nc2n1)CCCCCC3,4.25%,-4,4.25%,-19.4%,-3.2,2.55%
CCON=C(c1ccc(Cl)cc1)c1ccc(Cl)cc1,2.45%,-21.6,12.7%,16.8%,26.1,1.4%
CN(CCC(=O)c1ccc2ccccc2c1)Cc1ccccc1,16.4%,3,27.4%,-1.45%,8,20.7%
Nc1cc2c(cc1Br)-c1ccc(Br)cc1C2=O,-6.65%,-6.65,-0.7%,-30.2%,21.4,-5.25%
CC(OC(=O)Nc1ccccc1)c1ccccc1 (centres undefined),37.2%,7.9,11.9%,9.9%,9.2,17.4%
Cn1cnc2c(=O)[nH]cnc21,12.9%,-12.7,-2.4%,-4.8%,14.7,-8.5%
O=C(O)C1OC1(c1ccccc1Cl)c1ccccc1Cl (centres undefined),7.3%,-13.2,7.8%,1.55%,-3.3,9.55%
Cc1cc(C)c(COCc2c(C)cc(C)cc2C)c(C)c1,19%,10.1,-0.55%,-34.1%,-2,12.8%
NC(=O)C(CCc1ccccc1)(CCc1ccccc1)c1ccc2ccccc2c1,19.5%,11.2,-2.85%,6.6%,29.8,46%
CCOC1CCC(C(C)=O)C(C#N)(C#N)C1(C#N)C#N (centres undefined),38.1%,-9.55,-21.6%,-7.35%,-37.9,-42.5%
COc1ccc2c(c1)CCCN2S(=O)(=O)c1ccccc1[N+](=O)[O-],-25.7%,-3.9,-17.9%,-7.65%,39.2,1.85%
CCOC(=O)C1SC(=S)N(c2ccccc2)C1N (centres undefined),-3.75%,14.6,39.8%,-11.6%,-4.45,11.8%
COCCCNC(=O)C1C(=O)N(CCCOC)C(=O)/C1=N\N (centres undefined),5.15%,21.1,12.1%,-9.3%,-2.25,17.1%
NCCCNCCS,19.6%,1.5,22.6%,18.3%,2.5,17.1%
COc1ccc2c(c1OC)OC1CNc3cc(C)c(C)cc3N=C1C2 (centres undefined),6.1%,3.35,4.05%,-42.2%,12.8,7.35%
CCOCCC(=O)OCCC(C)OC (centres undefined),4.95%,11,11.2%,-26.4%,-58.1,-37.2%
COC(=O)c1nnn(-c2c(C)cccc2C(C)C)c1C(=O)c1ccccc1,6%,-2.45,-2.15%,-7.6%,-23.8,24.1%
CCOC(=O)c1ccc(N(CC(=O)O)S(=O)(=O)c2ccc(C)cc2)s1,17.5%,-1,2.5%,16.6%,0.85,-8.8%
C=CCOC(=O)C1CCCCC1C(=O)OCC=C (centres undefined),1.45%,-1.65,1.4%,3.3%,21.6,1.9%
